“And” between values parts separate entries of the source, which are not always exact repeats. Equal values may be shown once. Unmarked numbers belong to inactive results.
These compounds were tested on HCC1569 (assay: H1.0 immunofluorescence intensity relative to DMSO (% of DMSO); higher = stronger H1.0 induction, active = 140 or more). Conditions: concentration: 10 µM; 24 h.
In short: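 Cell number or H1.0 nuclear intensity appears as percent of the plate control, based on the median of replicates. Measurements came from HCC1569 and TDF cells exposed in triplicate to compounds at 10 µM for 24 h at 37 °C, then imaged in six fields per well at ×10. Positional effects were smoothed out of HCC1569 values.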
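Also: TDF is a line of transformed human dermal fibroblasts of mesenchymal origin.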

SMILES | H1.0 immunofluorescence intensity
CCCCCCCCCCCCCCCC(=O)NC(CN1CCOCC1)C(O)c1ccccc1 (racemic) | 102
CSCC[C@@H](C=O)NC(=O)[C@H](CC(C)C)NC(=O)[C@H](CC(C)C)NC(C)=O | 92.2
CC(CCc1ccc(O)cc1)NCCc1ccc(O)c(O)c1.Cl (centres undefined) [Dobutamine.HCl] | 105
CC(C)n1cnc2c(NCc3ccccc3)nc(NCCO)nc21 [N9-Isopropylolomoucine] | 314 (active)
CCN(CC)Cc1ccc(C(=O)N(CCc2ccccc2OC)[C@@H]2CCNC2)cc1.Cl.Cl | 115
CC(C)(C)c1ccc(C(O)CCCN2CCC(C(O)(c3ccccc3)c3ccccc3)CC2)cc1 (centres undefined) [Terfenadine] | 126
Cc1cc(C)c(C=C2C(=O)Nc3ccccc32)[nH]1 | 115 and 103
Cl.Nc1nc2ccc(OC(F)(F)F)cc2s1 [Riluzole.HCl] | 94.8
CCOC(=O)C1=CC(OC(CC)CC)C(NC(C)=O)C(N)C1 (centres undefined) [Oseltamivir] | 99.4
CCCCCCCCCCCCCCCCCCOP(=O)([O-])OC1CC[N+](C)(C)CC1 [1,1-dimethylpiperidinium-4-yl octadecyl phosphate] | 103
Cc1cc(=O)oc2cc(O)ccc12 [4-Methylumbelliferone] | 94.5
CC1CCC(C(C)(C)O)CC2=C1CCC2C (single isomer, unassigned; (-)) [(-)-Guaiol] | 106
C[N+](C)(C)CCO.[Br-] [Choline bromide] | 98
CCCCC=CCCCCCCCC(=O)O [9(Z)-Tetradecenoic acid] | 99.8
CCCCOc1cc(CC2CNC(=O)N2)ccc1OC (centres undefined) | 86.2
Cc1cn[nH]c1.Cl [4-Methylpyrazole hydrochloride] | 95.4
CC(=O)O/N=C1\C(=O)N(Cc2cc(Cl)ccc2Cl)c2ccc(Cl)cc21 | 99.5
Cc1ccc(F)cc1C(=O)Nc1ccc(C(=O)N2Cc3cccn3Cc3ccccc32)c(Cl)c1 | 131
Cc1c2c(c(O)c3c(O)cccc13)C(=O)OC2C1C(O)C(=O)C(C(N)=O)=C(O)C1N(C)C (racemic) | 102
COc1cc(-c2ccc(=O)[nH]n2)ccc1OC(F)F [Zardaverine] | 110
CC(C)S(=O)(=O)N[C@H]1CCOC[C@@H]1c1ccc(-c2ccc(C#N)s2)cc1 | 104
N#CC(=Cc1ccc(O)c(O)c1)C(=O)NCCCc1ccccc1 [Tyrphostin AG 555] | 107
CC(=O)O.CN=C(N)NCCCC(N)C(=O)O [NG-Monomethyl-L-arginine acetate] | 101
CCCCCCCCC=CCCCCCCCC(=O)OCC(O)COP(=O)(O)O (centres undefined) [Lysophosphatidic acid] | 105
C=C1CC23CC1(O)CCC2C12C=CC(O)C(C)(C(=O)O1)C2C3C(=O)O (single isomer, unassigned; (+)) [(+)-Gibberellic acid] | 89.5
CC(Cc1ccccc1)Nc1ncnc2c1ncn2C1OC(CO)C(O)C1O (stereo not drawn) [R(-)-N6-(2-Phenylisopropyl)adenosine] | 102
N=c1nc(N2CCCCC2)cc(N)n1O [Minoxidil] | 103
O=C1Cc2c([nH]c3ccc(Br)cc23)-c2ccccc2N1 [Kenpaulone] | 83.4
CCCCCCCCCCCCCC=CC(O)C(N)CO (centres undefined) [Sphingosine] | 98.4

From the supplement of paper PMC7156485
